Screening results (PubChem)
NOD2 RIPK2 PPI – NOD2-RIPK2 binding disruptors in cells, primary screen, fluorescence, CHO cells, BLA complementation | Receptor-interacting serine/threonine-protein kinase 2 (Homo sapiens), O43353 | hit rate 0.38% among 360,000 | inhibition, % at 4.98 µM | CCF4 ratio; in the data active means inhibition above about 21%
Target sequence (O43353 whole entry, looked up): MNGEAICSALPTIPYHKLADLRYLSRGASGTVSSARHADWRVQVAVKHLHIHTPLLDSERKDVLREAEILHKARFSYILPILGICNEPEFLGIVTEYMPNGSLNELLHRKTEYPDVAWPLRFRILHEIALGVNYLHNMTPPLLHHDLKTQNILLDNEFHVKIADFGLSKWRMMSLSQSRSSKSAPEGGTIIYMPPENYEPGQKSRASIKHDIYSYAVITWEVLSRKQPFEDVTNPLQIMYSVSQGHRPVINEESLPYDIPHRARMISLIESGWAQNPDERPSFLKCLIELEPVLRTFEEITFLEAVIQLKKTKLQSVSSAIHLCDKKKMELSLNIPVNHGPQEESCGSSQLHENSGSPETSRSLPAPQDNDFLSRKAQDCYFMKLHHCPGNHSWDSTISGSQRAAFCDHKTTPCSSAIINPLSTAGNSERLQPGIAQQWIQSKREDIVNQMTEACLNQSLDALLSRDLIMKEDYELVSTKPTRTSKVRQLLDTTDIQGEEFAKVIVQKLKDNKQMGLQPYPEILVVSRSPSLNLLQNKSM
ABHD5 PLIN5 PPI – ABHD5-PLIN5 interaction inhibitors, primary screen, cell lysate, split luciferase complementation, luminescence. AID 602281, 2012. hit rate 0.78% among 360,000. Perilipin-5 (Homo sapiens) + 1-acylglycerol-3-phosphate O-acyltransferase ABHD5 (Homo …. Split G. princeps luciferase complementation, 4 h. inhibition, % at 4 µM;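 active means inhibition above the mean inhibition across every tested compound plus 3 SD, cut at about 22% in these data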
TLR4-MyD88 BLA – inhibitors of TLR4-MyD88 association in cells, primary screen, cell-based, HeLa CL3-4, BLA complementation, FRET ratio. inhibition, % at 8.4 µM. AID 861, 2007. Toll-like receptor 4 (Homo sapiens) + Myeloid differentiation primary response protein …. hit rate 0.18% among 200,000. HeLa CL3-4 TLR4/MyD88 BLA complementation; in the data active means inhibition above about 25%
TLR9-MyD88 inh – inhibitors of TLR9-MyD88 association in cells, primary screen, cell-based, CHO, BLA complementation, fluorescence. Toll-like receptor 9 (Homo sapiens) + Myeloid differentiation primary response protein …. CCF4 FRET ratio. inhibition, % at 4.98 µM. hit rate 0.21% among 340,000. AID 504734, 2011;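 active means inhibition above the mean over all tested compounds plus 3 SD, cut at about 21% in these data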
PRMT1 FP inh – PRMT1 methyltransferase inhibitors, primary screen, biochemical, fluorescence polarization | hit rate 1.3% among 370,000 | inhibition, % at 2.79 µM | Protein arginine N-methyltransferase 1 (Homo sapiens), Q99873 | recombinant PRMT1, activity-based probe fluorescence polarization | AID 652257, 2013;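 active means inhibition above about 21% made by adding two undisclosed values, limit read from the data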
Exocytosis inh – LAMP-1 surface exposure blockers, TALL-104 cells – cell-based, flow cytometry, MLPCN library, primary screen. TALL-104 LAMP-1 surface exposure; cells stimulated with thapsigargin and PMA. inhibition, % at 10 µM. hit rate 0.66% among 360,000. AID 651702, 2012;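 active means inhibition above about 55%, limit read from the data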
TLR4 MyD88 cnf – TLR4-MyD88 association inhibitors, retest, confirmation, cell-based, HeLa CL3-4, BLA complementation, FRET ratio | shares compounds with TLR4-MyD88 BLA | CCF4 FRET ratio | inhibition, % at 8.4 µM | hit rate 50% among 350;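 active means mean inhibition across three repeat runs above about 25% carried over from the earlier screen, limit read from the data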
BLA inh HeLa – inhibits beta-lactamase activity, counter-screen to TLR4-MyD88 binding inhibitors; HeLa BLA reporter, CCF4 FRET ratio; AID 1237; inhibition, % at 8.4 µM; shares compounds with TLR4-MyD88 BLA; hit rate 63% among 350;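 active means mean inhibition over three repeats above about 26% taken from the earlier screen, limit read from the data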;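 further: HeLa cells stably expressing beta-lactamase reporter as counterscreen for TLR4-MyD88 inhibitors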
TLR9-MyD88 cf – TLR9-MyD88 association inhibitors, retest, confirmation, cell-based, CHO, BLA complementation, fluorescence, triplicate | shares compounds with TLR9-MyD88 inh | CCF4 FRET ratio | inhibition, % at 4.98 µM | hit rate 51% among 680 | AID 540250, 2011;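 active means mean inhibition across three repeats above about 21% taken from the earlier screen, limit read from the data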;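 further: blue over green emission ratio reports constitutive TLR9 MyD88 association via BLA complementation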
BLA counter-1 – beta-lactamase reporter inhibitors in CHO cells, artefact control for TLR9-MyD88 binding inhibitor project, cell-based, fluorescence | shares compounds with TLR9-MyD88 inh | CHO-BLA cells, CCF4 FRET ratio, BLA reporter | inhibition, % at 4.98 µM | hit rate 7% among 680 | AID 540251, 2011;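 active means mean inhibition above a 50% cutoff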;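 further: counterscreen of TLR9-MyD88 hits on CMV-driven BLA in CHO-K1 cells; higher means less blue over green ratio so more BLA blockade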
TLR9 CHO cytotox – CHO cell viability loss – luminescence, single concentration, cytotoxicity control for TLR9-MyD88 binding inhibitor project | hit rate 39% among 680 | inhibition, % at 4.98 µM | shares compounds with TLR9-MyD88 inh | TLR9-MyD88 CHO cells cytotoxicity | AID 588336, 2011; in the data active means inhibition above about 11%
NOD2 RIPK2 conf – NOD2-RIPK2 binding disruptors, retest, confirmation, fluorescence, CHO cells, BLA complementation, triplicate; hit rate 70% among 1,200; inhibition, % at 4.98 µM; CCF4 FRET; AID 624370, 2012; shares compounds with NOD2 RIPK2 PPI;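 active means mean inhibition across replicates above a set limit taken from the earlier primary screen, cut at about 21% in these data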
BLA counter-2 – counter-screen for NOD2-RIPK2 interaction inhibitors: BLA reporter; AID 624371; inhibition, % at 4.98 µM; shares compounds with NOD2 RIPK2 PPI; CHO BLA reporter, CCF4 FRET ratio, counterscreen; hit rate 57% among 1,200;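 active means mean inhibition above the low-control mean inhibition plus three low-control SD, cut at about 11% in these data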
Numbers stand for hits; . = inactive; / = no result given. A selection: hits, their analogues and other compounds. The true share with any hit is near 2.6%.

SMILES	NOD2 RIPK2 PPI	ABHD5 PLIN5 PPI	TLR4-MyD88 BLA	TLR9-MyD88 inh	PRMT1 FP inh	Exocytosis inh	TLR4 MyD88 cnf	BLA inh HeLa	TLR9-MyD88 cf	BLA counter-1	TLR9 CHO cytotox	NOD2 RIPK2 conf	BLA counter-2
O=c1[nH]c(=O)n(Cc2ccccc2)c2nc(-c3ccco3)cc(C(F)(F)F)c12	.	.	.	.	.	.	/	/	/	/	/	/	/
Clc1ccc(-c2nc3cnccn3c2NC2CCCC2)cc1	25.3	.	32.1	23.9	/	.	.	.	.	.	.	34.2	34.3
O=C(N[C@H](C(=O)N1CCC[C@H]1C(=O)NCc1ccccc1)c1ccccc1)c1ccc(Cl)c(Cl)c1	/	/	/	/	.	/	/	/	/	/	/	/	/
CCOc1cccc(/C=N\NC(=O)Cc2cccs2)c1O	/	/	/	/	.	/	/	/	/	/	/	/	/
O=c1ccc2ccc(O)cc2o1	.	.	/	.	.	.	/	/	/	/	/	/	/
Cc1[nH]c2ccccc2c1/C=C/C(=O)c1ccccc1	43.5	.	27.3	40.2	.	.	26.7	48.9	.	.	.	43.0	48.5
COc1cc2c3nnc(-c4ccc(F)cc4)c-3cn(Cc3cccc(C)c3)c2cc1OC	55.0	.	44.2	41.5	.	.	.	59.9	26.1	.	.	73.1	75.3
COc1cc2c3nnc(-c4ccc(F)cc4)c-3cn(Cc3ccc(C)cc3)c2cc1OC	50.6	.	47.7	26.6	.	.	25.7	81.2	58.7	61.1	.	84.2	85.7
COC(=O)CN=Cc1c(C)[nH]n(-c2ccccc2)c1=O	.	.	.	.	.	.	/	/	/	/	/	/	/
CCN(CC)c1ccc(/C=C/C(=O)c2ccc(Br)cc2)cc1	58.8	.	54.6	34.5	.	.	52.5	73.5	39.2	.	.	77.6	79.0
O=C(O)c1cccc(-n2c(/C=C/c3ccccc3)nc3ccccc3c2=O)c1	.	.	/	.	.	.	/	/	/	/	/	/	/
CN1CCN(C2Cc3cc(F)ccc3Sc3ccc(Cl)cc32)CC1 (configuration not stated)	.	.	/	.	.	.	/	/	/	/	/	/	/
CCc1ccc2c(c1)C1(NN=C(c3cccc4ccccc34)S1)C(=O)N2 (configuration not stated)	29.9	.	31.4	26.5	.	.	.	28.5	/	/	/	.	.
CCOC(=O)N1CCN(c2cc(=O)n(-c3ccc(OC)cc3)c(=O)[nH]2)CC1	.	.	.	.	.	.	/	/	/	/	/	/	/
CCCCCCC(=O)NC1CCCCN(Cc2ccccc2C)C1=O (configuration not stated)	/	/	/	/	.	/	/	/	/	/	/	/	/
Cc1nn(C)c(C)c1N1C(=O)c2cccc3c(N)ccc(c23)C1=O	34.0	.	29.4	29.0	180.2	.	.	44.1	.	.	.	43.9	44.0
